{"source": "PubChem BioAssay (EPA / NIEHS)", "note": "Calls of active or inactive are those of the source. Rule for the calls: active = hit-call score of the fitted dose curve at least 0.9, where 1 is the maximum; inconclusive = response in the unintended direction; inactive = score below 0.9."}
{"molecular_target": "guinea pig Sigma Receptor, Non-selective Binding, SIGMAR1 (gene 100135589) (UniProt Q60492)", "sequence (Q60492 whole entry, looked up)": "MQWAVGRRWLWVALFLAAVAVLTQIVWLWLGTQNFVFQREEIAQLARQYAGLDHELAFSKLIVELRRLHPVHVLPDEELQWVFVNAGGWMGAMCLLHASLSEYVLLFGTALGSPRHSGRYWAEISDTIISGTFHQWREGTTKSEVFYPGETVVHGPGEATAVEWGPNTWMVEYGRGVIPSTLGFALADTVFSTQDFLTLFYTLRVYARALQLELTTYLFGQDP", "test": "NVS_OR_gSIGMA_NonSelective: NovaScreen (NVS) Nuclear Receptor Binding Assay for guinea pig Sigma Receptor, Non-selective Binding (AID 2283367)", "method": "NVS_OR_gSIGMA_NonSelective is a biochemical, single-readout assay that uses extracted gene-proteins from Guinea pig brain membranes in a tissue-based cell-free assay. Measurements were taken 1 hour after chemical dosing in a 48-well plate.NVS_OR_gSIGMA_NonSelective is one of one assay component(s) measured or calculated from the NVS_OR_gSIGMA_NonSelective assay. It is designed to make measurements of radioligand binding, a form of binding reporter, as detected with scintillation counting signals by Filter-based radiodetection technology.Data from the assay component NVS_OR_gSIGMA_NonSelective was analyzed into 1 assay endpoint. This assay endpoint, NVS_OR_gSIGMA_NonSelective, was analyzed in the positive analysis fitting direction relative to DMSO as the negative control and baseline of activity. Using a type of binding reporter, loss-of-signal activity can be used to understand changes in the binding as they relate to the gene Sigmar1. Furthermore, this assay endpoint can be referred to as a primary readout, because the performed assay has only produced 1 assay endpoint. To generalize the intended target to other relatable targets, this assay endpoint is annotated to the misc protein intended target family, where the subfamily is chaperone.\nBinding assays used specific radioligands (tritiated, iodinated) with non-radioactive competitive displacement ligands in agonist or antagonist protocols (as indicated) and various reference compounds and inhibitors to titrate specific binding to receptors and transporters. Most enzyme assays (CYPs, kinases, phosphatases, proteases, HDACs) used recombinant protein and specific substrates (fluorescence mostly, some colorimetric and radioactive) and inhibitors, followed by a biochemical separation of substrate and product. All assays for the biochemical HTS were initially run in duplicate at a single concentration (10 uM for CYP450 assays and 25 uM for all others). […] Each assay was run with positive and negative controls, and concurrent controls on every plate. The follow-up (secondary) screen tested active chemical-pairs in concentration series, as well as a few additional assays not tested in the primary screen, some selected negative inactives, and several cases re-run in the concentration series for confirmatory purposes."}
{"smiles": "CCCC1COC(Cn2cncn2)(c2ccc(Cl)cc2Cl)O1", "note": "(stereo not given)", "AC50": "25 µM (active)"}
{"smiles": "CCOC(=O)CC(SP(=S)(OC)OC)C(=O)OCC", "note": "(stereo not given)", "AC50": "11.4 µM (active)"}
{"smiles": "N#Cc1nn(-c2c(Cl)cc(C(F)(F)F)cc2Cl)c(N)c1S(=O)C(F)(F)F", "note": "(stereo not given)", "outcome": "inactive"}
{"smiles": "CC1COC(Cn2cncn2)(c2ccc(Oc3ccc(Cl)cc3)cc2Cl)O1", "note": "(stereo not given)", "AC50": "1.27 µM (active)"}
{"smiles": "C=CCC1=C(C)[C@@H](OC(=O)[C@@H]2[C@@H](C=C(C)C)C2(C)C)CC1=O", "AC50": "37.4 µM (active)"}
{"smiles": "CCON=C(CC)C1=C(O)CC(c2c(C)cc(C)cc2C)CC1=O", "note": "(stereo not given)", "outcome": "inactive"}
{"smiles": "CON(C)C(=O)Nc1ccc(Cl)c(Cl)c1", "AC50": "12 µM (active)"}
{"smiles": "OC(c1ccc(Cl)cc1)(c1cncnc1)c1ccccc1Cl", "note": "(stereo not given)", "outcome": "inactive"}
{"smiles": "CCc1nn(C)c(C(=O)NCc2ccc(C(C)(C)C)cc2)c1Cl", "AC50": "16.2 µM (active)"}
{"smiles": "CNC(=S)S", "outcome": "inactive"}
